# About 900 (25%) of roughly 3,600 compounds were called active. The rule behind the calls is not given here. The list is a sample of the results. Measured potencies and affinities stand elsewhere.
# Target: Protein Tat (Human immunodeficiency virus type 1 group M subtype B (isolate HXB2)) (UniProt P04608)
# Test: HIV-1 Tat–TAR interaction blockers – biochemical, fluorescence polarization, FAM-labeled TAR RNA, counter-screen for Vif-APOBEC3G degradation inhibitor project, dose response (AID 1117361)
# Conditions: Tat-TAR RNA binding; series mostly up to 100 µM
row,SMILES,outcome
1,O=C(NCc1ccncc1)c1cnccn1,inactive
2,COC(=O)c1ccc(NC(=S)NCCC2=CCCCC2)cc1,inactive
3,CC(=O)Nc1ccc(NC(=O)C(C)OC(=O)CCc2c[nH]c3ccccc23)cc1 (configuration not stated),inactive
4,C=CCN(CC=C)C(=S)NC(=O)c1ccc([N+](=O)[O-])cc1,inactive
5,C/C(=N\NC(=O)c1cnccn1)c1ccc([N+](=O)[O-])cc1,inactive
6,CC1=CC(C)(C)N=C(Nc2nc(C)c3cc(C)cc(C)c3n2)N1,inactive
7,O=C(C/C=N/OCc1c(Cl)cccc1Cl)c1ccc(Cl)cc1,inactive
8,CC(C)(C)OC(=O)N1CCCC1C(=O)N1CCc2ccccc21 (configuration not stated),inactive
9,CC(=O)c1cc2c(cc1NC(=O)CSc1nc3ccccc3o1)OCO2,inactive
10,O=[N+]([O-])c1ccc2nc(-c3ccccc3)oc2c1,inactive
11,CC(=O)NNC(=O)C(O)(c1ccccc1)c1ccccc1,inactive
12,CCc1ccc(S(=O)(=O)/N=C2\C=CC(=O)c3ccccc32)cc1,inactive
13,CC(C)c1ccc(S(=O)(=O)/N=C2/C=CC(=O)c3ccccc32)cc1,inactive
14,CN(C)c1ccc(NC(=O)Nc2cccc(Cl)c2)cc1,inactive
15,COc1ccc(C(=O)N2CCCN(C)CC2)cc1S(=O)(=O)N1CCCc2ccccc21,inactive
16,COC(=O)C1=C(C)NC(=O)NC1c1ccc2c(c1)OCO2 (configuration not stated),inactive
17,Cc1ccc(CCNC(=O)C2CCN(S(=O)(=O)c3ccc4c(c3)CCC(=O)N4)CC2)cc1,inactive
18,CC1CCCC(NC(=O)C2CCC(CNc3c(N4CCCC4)c(=O)c3=O)CC2)C1C (configuration not stated),inactive
19,CCOC(=O)c1c(C)[nH]c(C(=O)COC(=O)CN2C(=O)C3CCCCC3C2=O)c1C (configuration not stated),inactive
20,COc1ccc(C(=O)OCC(=O)c2c(N)n(C)c(=O)n(C)c2=O)cc1OC,inactive
21,COc1ccc(CC(=O)Oc2ccc(F)c(F)c2)cc1S(=O)(=O)N1CCOCC1,inactive
22,CC1(C)CCN(Cc2ccccc2)C1CC#N (configuration not stated),inactive
23,COC(=O)c1cnn2c(C)c(Cc3cccc(F)c3)c(C)nc12,inactive
24,COC(=O)C1CCN(C(=O)NC(C)(C)C)CC1,inactive

row,SMILES,outcome
1,COc1cc2oc3ccccc3c2cc1N(CC(=O)N(C)C)S(=O)(=O)c1ccccc1,inactive
2,CCOc1cc(C2NC(=O)NC(C)=C2C(=O)NCc2ccccc2)c(Cl)cc1O (configuration not stated),inactive
3,c1ccc(Cn2nnnc2-c2ccco2)cc1,inactive
4,O=C(O)c1ccc(S(=O)(=O)c2ccc3c(c2)C(=O)N(Cc2ccco2)C3=O)cc1,inactive
5,Cn1c(N)c(C(=O)CCl)c(=O)n(Cc2ccccc2)c1=O,inactive
6,O=C1c2ccccc2C(=O)N1CCC(c1ccc(F)cc1)c1ccco1 (configuration not stated),inactive
7,CC1CCCCN1C(=O)c1ccc(S(=O)(=O)N2CCCCC2C)cc1 (configuration not stated),inactive
8,COCCn1c(COc2cccc(OC)c2)nnc1SCC(=O)N1CCOCC1,inactive
9,NC(=O)C[C@@H]1N[C@]2(C(=O)Nc3ccccc32)[C@@H]2C(=O)N(c3cc(C(F)(F)F)ccc3Cl)C(=O)[C@H]12,inactive
10,CCn1c(C(=O)OC)cc2c1ccn2-c1ccc(F)cc1,inactive
11,Cc1cccc(N(C(=O)c2ccc(Cl)cc2)C2CS(=O)(=O)CC2OC(=O)c2ccc(Cl)cc2)c1 (configuration not stated),inactive
12,O=C(CSc1nncs1)NC(=O)NCc1ccccc1,inactive
13,COc1ccccc1C(=O)C1CCCN(Cc2ccc3c(c2)OCCO3)C1 (configuration not stated),inactive
14,COC(=O)c1c(C)[nH]c(C(=O)CSc2ccc(Cl)cc2)c1C,inactive
15,Cn1nccc1NC(=O)Nc1ccc(Cl)cc1,inactive
16,CC(C)(C)c1ccc(NC(=O)N2CCN(c3ccc([N+](=O)[O-])cn3)CC2)cc1,inactive
17,Cn1nc(C(=O)OCC(=O)N2CCc3ccccc32)c2ccccc2c1=O,inactive
18,Cc1ccc(C2(C(F)(F)F)NC(=O)N3CCN=C3S2)cc1 (configuration not stated),inactive
19,Cc1nc(N2CCN(Cc3ccccc3)CC2)nc2c1C(=O)CCC2,inactive
20,CCOc1ccc(NC(=O)CCS(=O)(=O)c2ccc(Br)cc2)cc1,inactive
21,CCOc1ccccc1NC(=O)CCS(=O)(=O)c1ccc(Br)cc1,inactive
22,COc1ccc(Cl)cc1NC(=O)CCS(=O)(=O)c1ccc(Br)cc1,inactive
23,NS(=O)(=O)c1ccc(CCNC(=O)CCS(=O)(=O)c2ccc(Br)cc2)cc1,inactive
24,O=C(CCS(=O)(=O)c1ccc(Br)cc1)NCCc1ccccc1,inactive

row,SMILES,outcome
1,CCc1cccc(NC(=O)CCS(=O)(=O)c2ccc(Br)cc2)c1,inactive
2,Cc1ccccc1OCCC(=O)Nc1ccccc1C(=O)NC1CC1,inactive
3,OC(c1ccc(Cl)cc1)C(O)c1nc2ccccc2[nH]1 (configuration not stated),inactive
4,CCCCOc1ccc(C(=O)NCC(=O)NCC(=O)OCC)cc1,inactive
5,CCCCn1nc(C(=O)O)ccc1=O,inactive
6,COc1ccc(CNC(=O)c2sc3nc4c(c(C(F)(F)F)c3c2N)CCC4)cc1OC,inactive
7,CC(=O)Nc1ccc(NC(=O)C(C)OC(=O)CC23CC4CC(CC(Br)(C4)C2)C3)cc1 (configuration not stated),inactive
8,CC1CCCN(CC(O)CN2CCN(CC(O)CN3CCCC(C)C3)C(C)C2)C1 (configuration not stated),inactive
9,CCCC(=O)C1=C(N(C)c2ccccc2)CC(C)(C)CC1=O,inactive
10,COC(=O)C1C(O)=C(C=Nc2ccc(N)cc2)C(=O)CC1(C)C (configuration not stated),inactive
11,CCCc1n[nH]c2c1C(=O)C(C(=O)OC)C(C)(C)C2 (configuration not stated),inactive
12,O=C(Nc1nnc(SCc2c(Cl)cccc2Cl)s1)c1cccc([N+](=O)[O-])c1,inactive
13,CCOC(=O)N1CCC(Nc2c(-c3ccc(C)cc3)c(=O)c2=O)CC1,inactive
14,O=C(Cn1cnc2c(cnn2-c2ccc(F)cc2)c1=O)N1CCN(c2ccccc2)CC1,inactive
15,COc1cc(C2Nc3cccc4cccc(c34)N2)cc(OC)c1OC(C)=O,inactive
16,COc1cc(C)c(C2NC(=O)c3ccccc3N2)cc1C (configuration not stated),inactive
17,CCOC(=O)c1sc(C)c2c(=O)n(CCc3ccccc3)nnc12,inactive
18,O=C(/C=C/Nc1ccccc1Br)c1ccccn1,inactive
19,COc1cccc(OC)c1C(=O)Nc1cc(Cl)ccc1N1CCOCC1,inactive
20,CCOc1cc(NC(=S)NCC(C)C)c(OCC)cc1NC(=O)c1cccs1,inactive
21,O=C(CSc1ncn[nH]1)Nc1nc(-c2ccccc2)ns1,inactive
22,Cc1ccc(C)c(S(=O)(=O)Nc2ccccc2C(=O)Nc2ccccc2N2CCOCC2)c1,inactive
23,O=C(CSc1ncn[nH]1)Nc1c(Br)cc([N+](=O)[O-])cc1Br,inactive
24,COc1ccccc1NS(=O)(=O)c1cc(C(=O)NCCN2CCOCC2)ccc1Cl,inactive

# From PubChem BioAssay AID1117361 (Southern Research Institute, 2015)
